Reference: PubChem BioAssay (NCI)
Compounds without any hit were thinned out: in the full panel of roughly 79,000, 15% have a hit. The source made the active and inactive calls. Cut-off read from the data, not from the text of the source: active = growth inhibition above about 70%; inactive = the rest.

Legend:
[1] = NCI Yeast Anticancer Drug Screen. Data for the rad52 strain (AID 147);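 note: 0% = growth of vehicle-treated control cultures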; settings: S. cerevisiae rad52 mutant growth inhibition, hits give high values
Procedure, shortened: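 Vehicle-treated cultures served as the reference for growth inhibition of compound-exposed yeast bearing a DNA repair mutation.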

[2] = NCI Yeast Anticancer Drug Screen. Data for the wt1 strain (AID 149);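 note: 0% = growth of vehicle-treated wt1 cultures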; settings: S. cerevisiae wt1 strain (SPY 50644) growth inhibition, hits give high values
Procedure, shortened: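 wt1 strain grown with compound or vehicle; inhibition taken from the growth difference.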

[3] = NCI Yeast Anticancer Drug Screen. Data for the rad50EPP+ strain (AID 151);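 note: 0% = growth of vehicle-treated control cultures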; settings: S. cerevisiae rad50 mutant strain, hits give high values
Procedure, shortened: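 In this screen, rad50EPP+ yeast were exposed to compounds. Growth inhibition was scored against vehicle-treated controls.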

[4] = NCI Yeast Anticancer Drug Screen. Data for the mgt1 strain (AID 153); settings: S. cerevisiae mgt1 mutant growth inhibition, hits give high values
Procedure, shortened: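 mgt1 strain exposed; growth vs vehicle control recorded as inhibition.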

[5] = NCI Yeast Anticancer Drug Screen. Data for the rad50 strain (AID 155);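 note: 0% = growth of vehicle-only cultures of the same strain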; settings: S. cerevisiae rad50 strain growth inhibition, hits give high values
Procedure, shortened: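 DNA repair mutant yeast, compound exposure, growth read-out; inhibition is taken relative to vehicle.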

[6] = NCI Yeast Anticancer Drug Screen. Data for the mec2-1 strain (AID 157); settings: S. cerevisiae mec2-1 strain, hits give high values
Procedure, shortened: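 Vehicle-treated cultures served as reference for growth inhibition of compound-exposed mec2-1 yeast.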

[7] = NCI Yeast Anticancer Drug Screen. Data for the rad14 strain (AID 159);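 note: 0% = growth of vehicle-treated control cultures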; settings: S. cerevisiae rad14 strain growth inhibition, hits give high values
Procedure, shortened: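 DNA repair-defective yeast, compound-exposed; % growth inhibition derived by comparison with vehicle-treated controls.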

[8] = NCI Yeast Anticancer Drug Screen. Data for the sgs1 mgt1 strain (AID 161);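 note: 0% = growth of cultures given vehicle only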; settings: S. cerevisiae sgs1 mgt1 strain, hits give high values
Procedure, shortened: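 Test agents were incubated with a DNA-repair-mutant yeast strain. Growth was then read and compared against vehicle-treated controls.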

[9] = NCI Yeast Anticancer Drug Screen. Data for the CLN2oe strain (AID 163);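 note: 0% = growth of vehicle-only control cultures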; settings: S. cerevisiae CLN2oe strain, hits give high values
Procedure, shortened: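 Inhibition relative to vehicle-treated yeast is reported. Cells: strain with genetic alteration in cell-cycle control, grown with compound.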

[10] = NCI Yeast Anticancer Drug Screen. Data for the cln2 rad14 strain (AID 165);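 note: 0% = growth equal to vehicle treated cultures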; settings: S. cerevisiae cln2 rad14 strain, hits give high values
Procedure, shortened: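 Each compound was tested on cln2 rad14 yeast. Inhibition of growth was calculated against vehicle-exposed controls.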

[11] = NCI Yeast Anticancer Drug Screen. Data for the bub3 strain (AID 167); settings: S. cerevisiae bub3 mutant strain, hits give high values
Procedure, shortened: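 In this screen, a yeast mutant lacking normal mitotic checkpoint function is challenged with compound. Relative growth versus vehicle gives the inhibition value.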

[12] = NCI Yeast Anticancer Drug Screen. Data for the wt2 strain (AID 169);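 note: 0% = growth of vehicle-treated yeast cultures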; settings: S. cerevisiae wt2 strain growth inhibition, hits give high values
Procedure, shortened: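 Inhibition of yeast growth was determined after compound treatment, normalised to controls receiving only vehicle.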

[13] = NCI Yeast Anticancer Drug Screen. Data for the mlh1 strain (AID 171);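 note: 0% = growth of vehicle-treated control cultures of the same strain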; settings: S. cerevisiae mlh1 strain growth inhibition, hits give high values
Procedure, shortened: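 Vehicle-normalised growth inhibition of a repair- or checkpoint-altered yeast strain following compound treatment.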

[14] = NCI Yeast Anticancer Drug Screen. Data for the sgs1 strain (AID 173);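 note: 0% = growth of vehicle-only control cultures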; settings: S. cerevisiae sgs1 mutant, hits give high values
Procedure, shortened: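 Screen format: yeast with repair or checkpoint alterations, compound exposure, growth read relative to vehicle.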

[15] = NCI Yeast Anticancer Drug Screen. Data for the mlh1 rad18 strain (AID 175); settings: S. cerevisiae mlh1 rad18 strain growth inhibition, hits give high values
Procedure, shortened: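 Vehicle-treated cultures served as the reference for growth inhibition in a yeast strain carrying DNA damage repair alterations exposed to each compound.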

[16] = NCI Yeast Anticancer Drug Screen. Data for the rad18 strain (AID 177); settings: S. cerevisiae rad18 mutant growth inhibition, hits give high values
Procedure, shortened: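 Test articles were incubated with altered yeast defective in DNA damage repair. Results are given as inhibition of growth versus vehicle.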

[17] = at 5.0 µM (retest, dose inferred, filed as 0.5)
[18] = at 50.0 µM (retest, dose inferred, filed as 5.0)

Measured: growth inhibition

O=C(/C=C/c1cccc(Br)c1)c1ccc(Cl)cc1
active: [1]; at 100.0 µM 76% | [4]; at 100.0 µM 70% | [5]; at 50.0 µM 81.9% | [5]; at 100.0 µM 82% | [6]; at 50.0 µM 73% | [11]; [18] 84% | [11]; at 100.0 µM 82% | [12]; at 100.0 µM 72% | [13]; at 100.0 µM 76% | [14]; at 100.0 µM 73% | [15]; at 50.0 µM 75.3% | [16]; at 100.0 µM 84%
inactive: [1]; at 1.2 µM -26% | [1]; at 3.7 µM -14% | [1]; at 11.0 µM -6% | [1]; at 33.0 µM 28% | [2]; at 1.2 µM -46% | [2]; at 3.7 µM -44% | [2]; at 11.0 µM -12% | [2]; at 33.0 µM 9% | [2]; at 100.0 µM 63% | [3]; at 1.2 µM -62% | [3]; at 3.7 µM -22% | [3]; at 11.0 µM -25% | [3]; at 33.0 µM -13% | [3]; at 100.0 µM 2% | [4]; at 1.2 µM -40% | [4]; at 3.7 µM -36% | [4]; at 11.0 µM -13% | [4]; at 33.0 µM 32% | [5]; at 1.2 µM -9% | [5]; at 3.7 µM 0% | [5]; [17] 35% | [5]; at 11.0 µM 27% | [5]; at 33.0 µM 66% | [5]; [18] 47% | [6]; at 1.2 µM -65% | [6]; at 3.7 µM -68% | [6]; [17] 32% | [6]; at 11.0 µM -51% | [6]; at 33.0 µM -18% | [6]; [18] 47% | [6]; at 100.0 µM 53% | [7]; at 1.2 µM -67% | [7]; at 3.7 µM -46% | [7]; at 11.0 µM -49% | [7]; at 33.0 µM -15% | [7]; at 100.0 µM 46% | [8]; [17] 4% | [8]; [18] 60% | [9]; at 1.2 µM -17% | [9]; at 3.7 µM -19% | [9]; at 11.0 µM -13% | [9]; at 33.0 µM -12% | [9]; at 100.0 µM 36% | [10]; [17] 46% | [10]; [18] 48% | [11]; at 1.2 µM -16% | [11]; at 3.7 µM -7% | [11]; [17] 52% | [11]; at 11.0 µM 38% | [11]; at 33.0 µM 57% | [12]; at 1.2 µM -31% | [12]; at 3.7 µM -28% | [12]; at 11.0 µM -19% | [12]; at 33.0 µM 20% | [13]; at 1.2 µM -30% | [13]; at 3.7 µM -19% | [13]; at 11.0 µM -7% | [13]; at 33.0 µM 19% | [14]; at 1.2 µM -67% | [14]; at 3.7 µM -42% | [14]; at 11.0 µM -7% | [14]; at 33.0 µM 31% | [15]; [17] 26% | [15]; [18] 56% | [16]; at 1.2 µM -37% | [16]; at 3.7 µM -13% | [16]; at 11.0 µM 30% | [16]; at 33.0 µM 61%
